PubChem BioAssay AID504332 (National Center for Advancing Translational Sciences (NCATS), 2011)
In all, about 350,000 compounds went through this assay and about 31,000 (8.9%) were called active. Inconclusive results (about 15%) are left out. Calls come from the whole dose curve; as a rule, active = well fitted inhibition curve with a large enough effect; inconclusive = small, poorly fitted or top-dose-only effect; inactive = no such curve, though single readings can be large or run the other way. The sample as a whole holds a higher share of actives than the screen did.

These molecules were tested against Histone-lysine N-methyltransferase EHMT2 (Homo sapiens) (UniProt Q96KQ7) (assay: qHTS Assay for Inhibitors of Histone Lysine Methyltransferase G9a). Conditions: G9a H3K9 monomethylation, AlphaScreen, 2 h; series mostly up to 59 µM.
Excerpt: Methylated lysines, on the N-terminal tails of histone proteins serve as epigenetic markers to recruit factors that can then modify local chromatin structure to lead to functional consequences. G9a and other members of the SUV39 family of the SET domain-containing superfamily of histone lysine methyltransferases (HMT) have been identified to specifically methylate Lys9 of histone H3 (H3K9). G9a catalyzes the mono- and di-methylation of H3K9 in mammalian euchromatic regions, where the resulting H3K9me2 is indicative of transcriptional repression. […] The inhibition of G9a will result in transcriptional activation and work synergistically with DNA methyltransferase and histone deacetylase inhibitors, to kill cancer cells. This qHTS assay for identification of G9a inhibitors is a chemiluminescence based AlphaScreen (PerkinElmer). Methylation of biotinylated-histone peptide is measured through specific antibody-based detection, in conjunction with streptavidin-coated donor and anti-IgG antibody-coated acceptor beads. The method is particularly well suited for detection of inhibitors acting by the desired histone peptide competitive mechanism and is applicable to testing other HMTs. Although AlphaScreen has significant advantages with its utility in a variety of epigenetic target assays, the primary screening data provided in this deposition should be used with caution due to the prevalence of screening artifacts. An AlphaScreen counterscreen is highly recommended to be run against any putative actives to eliminate non specific artifacts. Alternatively, one can use other AlphaScreen assays in PubChem to filter out promiscuous hits. Quinn et al. A chemiluminescence-based method for identification of histone lysine methyltransferase inhibitors. Mol Biosyst 6(5): 782-8. 2010. PMID: 20567762 [2] Baell,Holloway. New substructure filters for removal of pan assay interference compounds (PAINS) from screening libraries and for their exclusion in bioassays. J Med Chem. 53(7):2719-40. 2010. PMID: 20131845 NIH Molecular Libraries Probe Production Network [MLPCN] NIH Chemical Genomics Center [NCGC] Structural Genomics Consortium (SGC) NIH Grant: 5U54 MH084681-02
To each well of a 1,536w plate, 2ul of HMT enzyme (final 20nM) were added, using a nanoliter dispenser. The G9a- and GLP-inhibitor BIX-01294 (CID: 25150857) are used as an intraplate control, with a 16-point titration in duplicate. A Kalypsys pin-tool transferred 23nl of library compound solution in DMSO to each well. Following a 15 min incubation of enzyme with compounds at room temperature, 1ul mixture of b-H3K9 peptide substrate (final 500nM) and SAM cofactor (final 20uM) were added. Reactions were allowed to proceed at room temperature for 2 hours. Methylated b-H3K9 peptide product was detected with 0.5 ug/mL rabbit polyclonal anti-monomethyl histone H3K9 antibody (Abcam Inc., Cambridge, MA) and 20 ug/mL each streptavidin-coated donor and anti-rabbit IgG acceptor AlphaScreen beads. Antibody and beads were added in a 1ul dispense, for a final volume of 4ul, and plates were incubated, protected from the light, for 10 min at room temperature. Microplates were then read on an EnVision multilabel plate reader using the 1,536 plate HTS AlphaScreen aperture (excitation time 80 ms, measurement time 240 ms).
% is set by controls: 0 for no effect and ±100 for the full control effect; potency is the fitted concentration of half-maximal effect.
Note: nearly all actives have a fitted effect of over 75% in size.

Histone-lysine N-methyltransferase EHMT2 (Homo sapiens), sequence (Q96KQ7 913-1193 limits assumed): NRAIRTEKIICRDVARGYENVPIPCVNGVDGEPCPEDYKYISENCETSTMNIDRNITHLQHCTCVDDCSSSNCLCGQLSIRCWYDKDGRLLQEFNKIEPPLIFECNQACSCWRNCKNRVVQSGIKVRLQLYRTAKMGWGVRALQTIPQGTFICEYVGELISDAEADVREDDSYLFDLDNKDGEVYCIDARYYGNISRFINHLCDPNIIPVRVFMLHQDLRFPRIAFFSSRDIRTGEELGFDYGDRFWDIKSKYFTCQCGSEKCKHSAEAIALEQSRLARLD

Potency, active:
COc1ccc(/C(O)=C2/C(=O)C(=O)N(c3nc(C)c(C)s3)C2c2ccco2)cc1 (stereo not drawn) 44.7 µM
CCOc1ccc(CN2CCCN(C)CC2)cc1 10 µM
Cc1cc(C)cc(OCC(=O)NC(C)c2ccccc2)c1 (stereo not drawn) 79.4 µM
C/C(CCC(=O)OC[C@H]1O[C@H](C#Cc2ccccc2)C=C[C@@H]1Oc1ccc(C)cc1)=N\OC[C@@H](O)[C@H]1O[C@@H]2OC(C)(C)O[C@@H]2[C@H]1O 50.1 µM
Cc1cc(C(F)F)nn1CC(=O)NC1CCCCCC1 79.4 µM
Cn1c(-c2sccc2OCc2cccc(C(F)(F)F)c2)n[nH]c1=S 4.47 µM
COc1cc(NC(=S)N2CCCC(C)C2)cc(OC)c1OC (stereo not drawn) 50.1 µM
COc1ccc(Br)cc1/C=N/Nc1ccc(Cl)c(C(=O)O)c1 14.1 µM
CCN(CC)S(=O)(=O)c1ccc(CNC(=O)CN2C(=O)NC3(CCc4ccccc43)C2=O)cc1 (stereo not drawn) 28.2 µM
COc1ccccc1CSc1ncc(-c2ccc([N+](=O)[O-])cc2)[nH]1 8.91 µM
C=CCn1c(-c2ccc3[nH]c(C)c(C)c3c2)n[nH]c1=S 1 µM
C#CCOc1ccc(/C=C2/C(=O)ON=C2C)cc1OCC 39.8 µM
Oc1ccc(CN2CCN(c3ncccn3)CC2)cc1 79.4 µM
O=C1c2ccccc2-c2ncnc3c(N4CCOCC4)cc(N4CCOCC4)c1c23 50.1 µM
Cc1ccccc1N1C(=O)C2ON(c3ccccc3)C(c3ccncc3)C2C1=O (stereo not drawn) 44.7 µM
COc1ccc(N2CCN(Cc3ccc(Br)s3)CC2)cc1 3.16 µM
O=C(Nc1ccc2c(c1)OCO2)C1CC(c2c(F)cccc2Cl)=NO1 (stereo not drawn) 44.7 µM
CS(=O)(=O)c1sc(C(=O)NC(=S)Nc2ccc(OC(F)(F)F)cc2)c2c1C=CCC2 50.1 µM
CN1CCN(c2ccccc2NC(=O)COc2ccc(C3CCCCC3)cc2)CC1 39.8 µM
COc1ccc(-c2nnc(SC(=O)N3c4ccccc4Sc4ccccc43)o2)cc1 17.8 µM

Potency, inactive:
O=C(CCS(=O)(=O)c1ccc2c(c1)NC(=O)CO2)Nc1cccc(C(F)(F)F)c1
CCOC(=O)c1c(NC(=S)Nc2ccccc2C)sc2c1CCC2
CC(=O)N1c2ccccc2N(Cc2ccc([N+](=O)[O-])cc2)C(=O)C1(C)C
COC(=O)c1cn(C(=O)c2ccc(Cl)cc2)c2ccccc12
Cc1oc2ncnc(N3CCOCC3)c2c1C(=O)NCCc1ccccc1
Cc1cc2oc(C(=O)N(Cc3ccc(Cl)cc3)Cc3ccco3)c(C)c2cc1Cl
CCc1nnc(NC(=O)CCC(=O)N2CCN(c3cc(C)ccc3C)CC2)s1
COc1cccc(-c2n[nH]c3c2C(c2cccc(O)c2)N(C)C3=O)c1 (stereo not drawn)
COc1cccc(-c2noc(C3CCCN(C(=O)c4ccc(F)cc4)C3)n2)c1 (stereo not drawn)
Cc1ccnc(N2CCCC(C(=O)NC3CC3)C2)n1 (stereo not drawn)
CCOC(=O)N1CCc2c(sc3c2c(=O)n(Cc2ccccc2)c(=O)n3CC(=O)Nc2cccc(C)c2)C1
CCc1ccc(CNCc2c(C(=O)O)n(Cc3ccc(F)cc3Cl)c3cc(OC)ccc23)cc1
NS(=O)(=O)c1ccc2nc(NC(=O)COc3ccccc3)sc2c1
C/C(=N/OC(=O)c1ccc(Br)cc1)c1ccc(C)cc1
O=C(NCCCN1CCCC1=O)c1ccc(S(=O)(=O)Nc2ccccc2)cc1
Cc1ccc(S(=O)(=O)Nc2nc3ccccc3s2)cc1[N+](=O)[O-]
CC(C)(C)OC(=O)N1CCC(c2c(C(=O)NCc3ccccn3)cnn2-c2ccc(F)cc2)CC1
COc1ccc(S(=O)(=O)NCc2cccn2Cc2cccc(C)c2)cc1
COc1cc(NS(=O)(=O)c2ccc(NC(C)=O)cc2)cc(OC)c1
Cc1nn(-c2ccc([N+](=O)[O-])cc2)c(N)c1-c1ccccc1
CCOC(=O)N1CCc2c(sc3c2C(=O)NC(c2ccccc2F)N3)C1 (stereo not drawn)
Cc1cc(C)c(SCCc2ccncc2)c(C)c1
CCOC(=O)C(C)n1cnc2c(nnn2-c2ccc(F)cc2)c1=O (stereo not drawn)
Cc1cccc(OCCC(=O)Nc2cc(S(=O)(=O)N3CCCCC3)ccc2N2CCOCC2)c1
CC1CCCCC1NC(=O)COC(=O)Cc1ccc(Cl)cc1 (stereo not drawn)
COc1ccc(OCC(=O)NCCS(=O)(=O)N2CCN(c3ccc(F)cc3)CC2)cc1
CCc1nnc(NS(=O)(=O)c2ccc(NC(=S)NC(=O)c3cccs3)cc2)s1
Cn1c(SCC(=O)Nc2nccs2)nnc1-c1cccnc1
O=C(NC(c1ccccc1)c1ccccc1)N1CCN(CCO)CC1
COCCNC(=O)CSc1nc(-c2ccccc2)[nH]c1-c1ccc(C)cc1
CCOc1cccc(C(=O)Nc2nnc(S(=O)(=O)N(C)c3ccc(C)cc3)s2)c1
O=C(c1ccc(F)cc1)N1CCC(C(=O)N2CCN(S(=O)(=O)c3ccccc3Br)CC2)CC1
CCc1nn(CC(=O)Nc2cccc(C)c2C)c(=O)c2cc3sccc3n12
CCCN(CCC)C(=S)Nc1cc(C(=O)OC)ccc1C(=O)OC
COc1cc(C(=O)N2CCN(c3ccc(Nc4ccc(C)cc4)nn3)CC2)cc(OC)c1OC
O=S(=O)(ON(c1ccccc1)S(=O)(=O)c1ccccc1)c1ccccc1
O=C(c1ccco1)N1CCN(C(=O)c2cc(-c3ccccc3F)no2)CC1
COCCn1nnnc1C(c1ccccc1Cl)N1CCN(c2ccccc2OC)CC1 (stereo not drawn)
CCN(Cc1ccccc1)S(=O)(=O)c1cc2c3c(c1)CCN3C(=O)CC2
COc1cc(OC)c2c(c1)OC(=O)CC2c1cc(OC)c(OC)c(OC)c1 (stereo not drawn)
Cn1cc(/C=C/c2nc3ccccc3c(=O)n2-c2cccc([N+](=O)[O-])c2)c2ccccc21
OCc1cnc(SCc2ccc(F)cc2)n1Cc1ccc(F)cc1
CC/C(=N\NC(=O)c1c(C)nc2ccccn12)c1ccc(Cl)cc1
Cc1ccc(S(=O)(=O)N2CCOCC2)cc1C(=O)NCc1ccc(F)cc1
CCC(=O)Nc1ccc2nc(C)n(Cc3ccccc3Cl)c(=O)c2c1
Clc1cc(-c2ccc(/C=N/n3cnnc3)o2)ccc1Br
CCCCN1C(=O)c2[nH]nc(-c3ccccc3O)c2C1c1cccc(OCc2ccccc2)c1 (stereo not drawn)
CCOc1ncccc1C(=O)OCC(=O)N1c2ccccc2CC1C (stereo not drawn)
Nc1nc(SCC(=O)NN(c2ccccc2)c2ccccc2)n[nH]1
CCc1ccc(S(=O)(=O)c2nnn3c2nc(NCc2ccccc2OC)c2cc(Cl)ccc23)cc1
COc1ccc(C(=O)Nc2ccc3nc(N4CCCCC4)cc(C)c3c2)cc1OC
O=C(NNC(=S)NCc1ccco1)C(c1ccccc1)c1ccccc1
O=C(OCc1nc2ccccc2[nH]1)C1CCCCC1
C=CCOC(=O)C1=C(C)NC(C)=C(C(=O)OCC=C)C1c1cccs1
COC(=O)[C@H](C)[C@H]1C[C@]1(C)[C@H](NC(=O)OCc1ccccc1)c1ccccc1
COC(=O)c1ccc(COC(=O)c2cnc(Cl)c(Cl)c2)cc1
CCCn1c2ccccc2c2cnn(CC(=O)N(C)c3ccccc3CC)c(=O)c21
Cc1ccc(S(=O)(=O)N(C)C)cc1NC(=O)COC(=O)c1c(C)noc1C
CC(C)c1nc(N2CCOCC2)c(C#N)c2c1COC(C)(C)C2
COc1cc2ccccc2cc1C(=O)Nc1ccc(N2CCOCC2)cc1
CCOC(=O)C1CCN(S(=O)(=O)c2ccc3c(c2)N(C(C)=O)CCO3)CC1
CCC(=O)c1ccc(OCC(=O)OCC(=O)NC2CCCCCC2)cc1
C=CCOc1ccc(/C=C/C(=O)OCC(=O)NC(C)c2ccc(F)cc2)cc1 (stereo not drawn)
CCOc1ccc(NC(=O)CN(C)C(=O)Cn2c(=O)cnc3ccccc32)cc1OCC

activity, negative = inhibition, inactive:
O=C(Nc1cccc(O)c1)c1ccc(C(=O)c2ccccc2)o1 2.32% [at 102 µM]
Cc1cc(C)n2nc(C(=O)OCC(=O)N(C)CC(=O)Nc3ccc(F)cc3)nc2n1 -2.62% [at 12.7 µM]
Cc1cc(C)c(CN2CCN(C(=O)Cn3ccc(NC(=O)OCc4ccccc4)nc3=O)CC2)c(C)c1 -47.4% [at 0.501 µM]
CC(C)N(Cc1nnc(-c2ccccc2Br)o1)C(=O)c1cc(Cl)nc2ccccc12 -53.3% [at 12.7 µM]
CC(Nc1nc(C(F)(F)F)nc2ccccc12)c1cccs1 (stereo not drawn) 94.6% [at 102 µM]
Cc1ccc2nc(SCC(=O)NC3CCCC3)[nH]c2c1 12.5% [at 102 µM]
O=C(CC1Nc2ccccc2NC1=O)Nc1ccccc1NC(=O)CC1Nc2ccccc2NC1=O (stereo not drawn) -46.1% [at 102 µM]
COc1ccccc1C1=CC(=O)C[C@H](c2ccc(F)cc2)C1 -10.3% [at 0.501 µM]
Cc1cc(OC(=O)c2ccccc2)c([N+](=O)[O-])c(=O)[nH]1 -32.9% [at 102 µM]
